In PubChem BioAssay AID651558 (National Center for Advancing Translational Sciences (NCATS), 2012):
Screen size: about 1,200 compounds; about 480 (40%) were called active. Another 29% or so got no clear call; they are omitted. The call rests on the fitted dose curve; in most records, active means well fitted inhibition curve with a large enough effect; inconclusive means small, poorly fitted or top-dose-only effect; inactive means no such curve, though single readings can be large or run the other way. This is one part of the list.

assay: qHTS Assay to Find Inhibitors of Chronic Active B-Cell Receptor Signaling: Hit Validation in Primary Screen; settings: ABC-DLBCL IkB-luc/CBR ratio luminescence, 4 h; series mostly up to 46.1 µM; further: nearly all actives have a fitted effect of over 75% in size
Summary of the method: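 Concentration series (3 nM to 46 uM) tested on TMD8 cells induced with doxycycline for 4 h. Filter-corrected green (IkBa fusion) over red (unfused) luciferase signal; Data were normalised to 10 uM MG-132 and untreated cell wells.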
Potency means the concentration at half of the fitted maximal effect.

SMILES | Potency
COc1ccc(C2=Nn3c(nnc3-c3ccc(OC)cc3)SC2)cc1 | 14.6 µM (active)
COc1ccccc1-c1nc2c3ccccc3nc(=S)n2[nH]1 | inactive
CCOC(=O)COc1cccc2c(=O)n(CC(=O)NCc3ccccc3)ccc12 | inactive
COc1ccc(/C(C)=N/Nc2ncc(Cl)cc2Cl)c(O)c1 | inactive
COC(=O)c1cc(C(=O)N2CCN(c3cccc(Cl)c3)CC2)cc([N+](=O)[O-])c1 | 5.8 µM (active)
COc1ccc(C(=O)/C=C2/c3ccccc3CC(C)(C)N2C)cc1 | 20.6 µM (active)
CCOC(=O)C(NC(=O)N(C)C)(Nc1sc(C)c(CC)c1C#N)C(F)(F)F (configuration not stated) | inactive
COc1ccc(OC)c(Nc2c3c(nc4ccccc24)CCC3)c1 | 14.6 µM (active)
Cc1ccc(-n2cc(CNCCc3ncc(C)[nH]3)c(-c3ccc(F)cc3)n2)cc1 | inactive
Cc1nn(CCC(=O)NNC(=S)Nc2ccccc2)c(C)c1Br | inactive
CN(CC(=O)Nc1ccccc1C(F)(F)F)C(=O)c1ccccc1Sc1ccccc1C#N | inactive
CCOC(=S)SCC(=O)Nc1nc(-c2ccc(Br)cc2)cs1 | 3.66 µM (active)
CCOc1ccccc1NC(=O)Cn1nnc(C(=O)NCc2cccs2)c1N | 2.59 µM (active)
COc1ccc(C2CC(c3ccc(OC)c(OC)c3)=NN2C(=O)c2ccccc2)cc1 (configuration not stated) | 6.51 µM (active)
Cc1ccc(/C=N/NC(=O)C2COc3ccccc3O2)s1 (configuration not stated) | 23.1 µM (active)
COc1cc(OC)c2c(c1)OC(=O)CC2c1cc(OC)c(OC)c(OC)c1 (configuration not stated) | inactive
NC(=S)N/N=C\c1ccc(-c2cccc(Cl)c2Cl)o1 | inactive
CCOc1cc(NC(=O)CCl)c(OCC)cc1NC(=O)CCl | 5.8 µM (active)
Nc1ncnc2c1ncn2[C@@H]1O[C@H](CNC(=O)[C@@H]2CCCN2S(=O)(=O)c2ccc(F)cc2)[C@@H](O)[C@H]1O | inactive
CC/C(=N/Nc1ccc(Cl)cc1)c1cnnc(SC)n1 | inactive
CCCc1nc([N+](=O)[O-])c(S(=O)(=O)c2ccccc2)n1CC(C)C | 16.4 µM (active)
Cc1csc(NC(=S)Nc2cccc(Cl)c2)n1 | inactive
COc1cc2nc(=S)n3[nH]c(CCn4nc(C)cc4C)nc3c2cc1OC | inactive
CC1=CC(C)(C)N(S(=O)(=O)c2ccc(C)cc2)c2ccccc21 | 14.6 µM (active)
C=CCn1c(SCC(=O)Nc2cccc(S(N)(=O)=O)c2)nc2sc(C)c(C)c2c1=O | 5.17 µM (active)

SMILES | Potency
COc1cc(/C=C/c2ccc3cccc(O)c3n2)cc(OC)c1OC | 18.4 µM (active)
CSc1nc(SCC(=O)NCc2ccco2)c2c3c(sc2n1)COC(C)(C)C3 | 20.6 µM (active)
N#CC1=C(N)OC2=C(CCc3ccccc32)C1c1ccccc1 (configuration not stated) | 2.59 µM (active)
N#Cc1ccc(-c2cccs2)nc1SCc1cccnc1 | 16.4 µM (active)
Cc1ccc(NS(=O)(=O)c2ccc(-c3cnc(C4CC4)o3)cc2)c(C)c1 | 3.26 µM (active)
CNC(=O)[C@H]1O[C@@H](n2cnc3c(NCc4cccc(I)c4)nc(Cl)nc32)[C@H](O)[C@@H]1O | 2.31 µM (active)
O=[N+]([O-])c1ccc(O)c2ncccc12 | inactive
COc1ccccc1CNS(=O)(=O)c1ccc(-c2cnc(C3CC3)o2)cc1 | 16.4 µM (active)
CCC1=Nc2cc(C(=O)NCc3ccccc3Cl)ccc2Sc2ccc(C)cc21 | 4.61 µM (active)
C/C(Cl)=C\Cn1c(O)c(N=NC(N)=S)c2cc(Br)ccc21 | 14.6 µM (active)
COc1ccccc1-c1nnc2n1N=C(c1ccc(O)c(O)c1)CS2 | 0.206 µM (active)
CC(=NNC(=O)c1cc(C)nc2ccccc12)c1ccc(N2CCOCC2)cc1 | inactive
CCOC(=O)c1cnc(Nc2nc3ccccc3o2)nc1CSC(=S)N1CCCCC1 | inactive
S=C(Nc1ccccc1)Nc1nccs1 | inactive
Cc1[nH]n(C(N)=S)c(=O)c1N=Nc1ccc([N+](=O)[O-])cc1Cl | inactive
COCCNC(=S)N/N=C(\C)c1ccccc1F | inactive
COc1ccc(C(=O)N[C@H](C(=O)Nc2nc3ccccc3[nH]2)C(C)C)cc1 | 5.8 µM (active)
CCOC(=O)C1(C)C(C(=O)OC)=C(c2ccc(OC)cc2)c2ccccc2N1C(=O)OC (configuration not stated) | inactive
CCn1c(SCC(=O)c2ccc(Cl)cc2)nnc1C(C)C | inactive
O=C1N/C(=N/N=C/c2ccccc2O)SC1Cc1ccc(F)cc1 (configuration not stated) | 9.2 µM (active)
CC(/C=N/NC(=O)c1cc(-c2ccc(Cl)cc2)nc2ccccc12)=C\c1ccco1 | 2.91 µM (active)
CC1(C)N=c2ccc([N+](=O)[O-])c(N)c2=[N+]1[O-] | inactive
COc1ccccc1C1C2=C(COC2=O)Nc2cc3c(cc21)OCO3 (configuration not stated) | 1.3 µM (active)
CCCCn1c(-c2csc(C(C)C)c2)n[nH]c1=S | inactive
Cc1ccccc1NCC(=O)c1ccc(Br)cc1 | inactive

SMILES | Potency
CCOC(=O)c1cnc(Nc2nc3ccccc3o2)nc1CSC(=S)N(CC)CC | inactive
CCOc1ccc2nc(NC(=O)c3ccccn3)sc2c1 | 14.6 µM (active)
COc1ccc(CCNCC(O)COc2cccc(Br)c2)cc1 (configuration not stated) | inactive
Cc1ccc2nc(SCC(=O)Nc3cc(C(F)(F)F)ccc3N3CCOCC3)[nH]c2c1 | 2.06 µM (active)
CCOc1ccccc1C1C2=C(COC2=O)Nc2cc3c(cc21)OCO3 (configuration not stated) | 1.3 µM (active)
Cc1c(C(=O)Oc2cccc3cccnc23)oc2ccccc12 | inactive
COc1ccc(/C=N/NC(=O)CCn2cnc(-c3ccccc3)c2-c2ccccc2)cc1OC | 16.4 µM (active)
COc1ccccc1C(=O)Nc1ccccc1SC(=O)c1ccccc1OC | 7.31 µM (active)
O=C(CCCN1C(=O)/C(=C/c2ccccc2OC(F)F)SC1=S)Nc1cccnc1 | 7.31 µM (active)
Nc1nc(Cl)nc2c1ncn2[C@@H]1O[C@H](CO)[C@@H](O)[C@H]1O | 0.92 µM (active)
COc1ccc(N(CC(=O)NC2CCCC2)C(=O)Cn2nnc(-c3ccc(OC)c(OC)c3)n2)c(OC)c1 | inactive
CCN(CC)c1ccc2c(c1)OC(N)=C(C#N)C2c1cccnc1 (configuration not stated) | 1.03 µM (active)
O=C(c1ccc(CS(=O)c2ccccc2Cl)o1)N1CCN(c2ccccc2)CC1 (configuration not stated) | 14.6 µM (active)
COc1cc(OC)cc(-c2cc3cc4c(cc3cn2)OCO4)c1 | 3.66 µM (active)
COc1cc(OC)cc(C(=O)N/N=C(\C)CC(=O)Nc2ccccn2)c1 | inactive
Cc1cccc(C)c1-n1c(C)cc(/C=N/NC(N)=S)c1C | inactive
COC1=CC(=O)CC(C)C12Oc1c(Cl)c(OC)cc(OC)c1C2=O (configuration not stated) | inactive
COc1ccc(/C=C/C(=O)c2cc(Br)ccc2OC(=O)c2ccco2)cc1OC | 5.8 µM (active)
Cc1cccc(NC(=O)c2ccc(C(=O)Nc3cccc(C)c3)nc2)c1 | 10.3 µM (active)
COc1ccccc1CNC(=O)CSc1ccc(C)cc1 | inactive
O=C(N/N=C/c1cccs1)c1cc(-c2ccncc2)nc2ccccc12 | 2.59 µM (active)
C/C(=N\NC(=O)COc1ccc(C(C)(C)C)cc1)c1ccc(N2CCOCC2)cc1 | inactive
CC(C)(C)NNC(=S)Nc1cccc(C(F)(F)F)c1 | inactive
Cc1c(CCC(=O)N2CCC(C(=O)O)(c3ccccc3)CC2)c(=O)oc2cc3oc4c(c3cc12)CCCC4 | inactive
O=S1(=O)C=C(Sc2nc3cc(Cl)ccc3o2)c2ccccc21 | 16.4 µM (active)

SMILES | Potency
COC(=O)Nc1nc2ccc(Sc3ccccc3)cc2[nH]1 | inactive
CCCCC(=O)O[C@]1(C(=O)CO)CC[C@H]2[C@@H]3CCC4=CC(=O)CC[C@]4(C)[C@H]3[C@@H](O)C[C@@]21C | inactive
COc1ccc(C)cc1NS(=O)(=O)c1ccc(-c2cnc(C3CC3)o2)cc1 | 0.92 µM (active)
O=S(=O)(Nc1cccc2ncccc12)c1cccs1 | 5.8 µM (active)
Cc1ccc(C(=O)c2cc([N+](=O)[O-])ccc2N2CCOCC2)c(C)c1 | 4.61 µM (active)
S=c1nc2ccccc2c2nc(-c3ccccc3)[nH]n12 | 23.1 µM (active)
CCN(CC)c1ccc2c(cc1=O)[C@@H](NC)CCc1cc(OC)c(OC)c(OC)c1-2 | 5.8 µM (active)
OC[C@H]1O[C@@H](n2cnc3c(NC4CCCC4)ncnc32)[C@H](O)[C@@H]1O | 1.84 µM (active)
CC1CCCN(c2ccc([N+](=O)[O-])cc2C(=O)c2ccccc2)C1 (configuration not stated) | 3.26 µM (active)
Oc1ccc(NCc2cccc(OCc3ccccc3)c2)cc1 | inactive
COc1cc2c(c(OC)c1OC)-c1ccc(OC)c(=O)cc1[C@@H](N(C)CC#CCO)CC2 | 0.259 µM (active)
O=C(CNC(=O)c1ccco1)N=Nc1c(O)n(CCc2ccccc2)c2ccccc12 | 5.8 µM (active)
Cc1cc(C)cc(C(=O)N2CC(=O)Nc3ccccc32)c1 | 3.66 µM (active)
CC[C@]12c3[nH]c4cc(CCC(=O)N(C)C)ccc4c3CCN1C(=O)[C@@H](CC(=O)NCCc1ccccn1)C[C@@H]2C(=O)N1CCN(C(=O)C2CC2)CC1 | inactive
COC(=O)C1=C(C)NC(C)=C(C(=O)OC)C1/C=C/c1ccccc1 | 20.6 µM (active)
COc1ccc(/C=C/C(=O)c2cc(F)ccc2OC(=O)c2ccccc2C)cc1OC | 1.3 µM (active)
CC1CCC(n2c(=S)[nH]c3ccccc3c2=O)CC1 (configuration not stated) | inactive
CCCCn1c(=O)c(F)cn(Cc2ccc(OC)c([N+](=O)[O-])c2)c1=O | inactive
COc1cccc(N2CC(O)=C(c3nc4ccccc4s3)C2=N)c1 | 23.1 µM (active)
Cc1cc(C(N)=O)nn1-c1c(Cl)cc(Cl)cc1Cl | inactive
Cc1ccc(CNC(=O)Cc2ccc(-n3c(=O)[nH]c4ccsc4c3=O)cc2)cc1 | 4.11 µM (active)
CCOC(=O)COc1cccc2c(=O)n(CC(=O)NCc3ccc(F)cc3)ccc12 | 3.26 µM (active)
